CHX counter = counter-screen hit for Shiga toxin inhibitors, cycloheximide. cell reporter, cycloheximide protein synthesis inhibition counterscreen. AID 2314. hit rate 12% among 300,000. max response, %; in the data active = max response mostly above about 13%, no sharp cut-off; inactive = mostly below about 14%; also: read at 38.3 µM for the half of the compounds with a filed dose; 0% is about no effect
Shiga toxin inh = blocks Shiga toxin action in Vero cells. Vero cells, Shiga toxin protein synthesis inhibition reporter. inhibition, % at 38.7 µM. hit rate 9.2% among 290,000; in the data active = inhibition mostly above about 28%, no sharp cut-off; inactive = mostly below about 43%; also: 0% is about no effect
HCV inh = inhibitors of hepatitis C virus infection. Huh7.5.1 HCVcc-Cre infection, luciferase reporter, 44 h. Potency, µM (titrated, usually from 41.8 µM), inactives show top-dose activity change, negative = inhibition, hits mostly inhibitors. hit rate 3.4% among 340,000. AID 651820; active = well fitted inhibition curve with a large enough effect; inconclusive = small, poorly fitted or top-dose-only effect, or another doubt; inactive = no such curve, though single readings can be large or run the other way; also: potency is read from the fitted curve at half-maximal effect; % is scaled to controls: 0 for no effect and ±100 for the full control effect
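Infectious HCVcc-Cre (~0.5 moi) was added to cells just after compound, with cells seeded 4 h earlier at 1,000 per well. Luciferase activity after 44 h culture reported infection; substrate was incubated 15 min at room temperature before reading.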
Marburg entry inh = blocks Marburg virus binding to or entry into cells; Marburg virus pseudotyped entry inhibition, cell reporter; Potency, µM (doses to about 37.8 µM), for the others: at the highest dose activity change, negative = inhibition, actives largely listed as inhibitors; hit rate 1.8% among 300,000; calls by dose curve; tested in HEK293 cells; also: potency is read from the fitted curve at half-maximal effect; % is scaled to controls: 0 for no effect and ±100 for the full control effect
Lassa entry inh = Lassa virus entry inhibition | hit rate 1.2% among 300,000 | Lassa virus pseudotype entry inhibition, cell reporter | Potency, µM (series often up to 37.9 µM), for the others: at the highest dose activity change, negative = inhibition, actives largely listed as inhibitors; calls by dose curve; tested in HEK293 cells; also: potency is read from the fitted curve at half-maximal effect; % is scaled to controls: 0 for no effect and ±100 for the full control effect; nearly all actives have a fitted effect of over 50% in size
FMDV inh = antivirals against foot and mouth disease virus. FMDV antiviral cell-based qHTS. Potency, µM (titrated, usually from 57.9 µM), for the others: top-dose activity change, negative = inhibition, usual class: inhibitors. hit rate 1.2% among 410,000. AID 1159524; calls by dose curve; tested in HEK293T cells; also: read-out not given here; potency is read from the fitted curve at half-maximal effect; % is scaled to controls: 0 for no effect and ±100 for the full control effect; nearly all actives have a fitted effect of over 45% in size
Numbers without * were called inactive; i = inactive; ? = inconclusive; . = not tested or not shown; + = active, no number; ! = a repeat was not active; [ ] = another dose, or the depositor's remark. Rows were chosen to be rich in hits. Some 13% of all compounds tested hit in one or more screens of this group.

SMILES | CHX counter | Shiga toxin inh | HCV inh | Marburg entry inh | Lassa entry inh | FMDV inh
COCCCn1c(N)c(C(=O)NCCC(C)C)c2nc3ccccc3nc21 | -2 | -19 | 8.9µM* | ? | -10% | -13%
CSc1nnc(C(C)(C)C)c(=O)n1/N=C/c1ccccc1O | 13 | 12 | 17% | . | . | -10%
COc1cccc(-c2cc3c(-n4cccc4)ncnc3o2)c1 | 12 | 43* | ? | ? | -29% | -3%
Cc1ccc(S(=O)(=O)CCC(=O)OCC(=O)N2c3ccccc3NC(=O)C2(C)C)cc1 | . | . | 7% | 4% | -6% | 2%
Cc1ccc2nc(/C(C#N)=C/c3ccc(-c4cccc([N+](=O)[O-])c4)o3)[nH]c2c1 | 4 | 13 | -27% | 5% | 2% | 3%
Cc1cccc(-n2c(C)cc(C=C3C(=O)c4ccccc4C3=O)c2C)c1 | 21* | 41 | -21% | ? | -1% | .
C(=N\NCc1ccccc1)/c1ccc2nccnc2c1 | 37* | 64* | -4% | . | . | 53%
O=C(c1ccco1)N1CCN(Cc2c(F)cccc2Cl)CC1 | 39* | 50* | 12% | . | . | 54%
COc1ccc2nc(NC(=O)Nc3ccccc3OC)sc2c1 | 49* | 102* | ? | ? | ? | -18%
COc1ccc2nc(NC(=O)Nc3cccc4ccccc34)sc2c1 | 23 | 56 | -27% | -10% | -13% | 35%
O=c1[nH]n(-c2ccc(F)cc2)c2ncccc12 | 9 | -9 | 16% | 6% | 5% | 1%
COc1cccc(Oc2ccc(OC)cc2C(=O)O)c1 | -2 | -8 | 10% | 0%[46.1 µM] | ? | 5%
COc1cccc(OC)c1C(=O)Nc1nc2ccc(S(C)(=O)=O)cc2s1 | -3 | -14 | 1% | ? | ? | -19%
Cc1ccc(/C=N/NC(=O)c2ccccn2)s1 | 49* | 44* | 8% | 6.5µM* | ? | -46%
COC(=O)[C@]1(C)N[C@H](CN(C)S(=O)(=O)c2ccccc2)[C@@H]2C(=O)N(C)C(=O)[C@@H]21 | . | . | 8% | . | . | -23%
COc1ccc(SCC2CN(C)CCC2c2ccc(F)cc2)cc1 (configuration not stated) | . | . | 11µM* | . | . | 14%
O=C(O)/C=C/c1coc2ccccc2c1=O | 33* | 12 | 3% | 1% | 8% | -21%
CC(C)NC(=O)/C(C#N)=C\c1ccc(N(C)C)o1 | 3 | -6 | -7% | 12%[46.1 µM] | -13% | 59%
CCOC(=O)c1sc(-c2ccc(Br)cc2)cc1N | 54* | 114* | . | ? | 68%[14.3 µM] | 76%
CN(CCC#N)C(=O)c1cc2c(s1)-c1ccccc1SC2 | 52* | 81* | ? | ? | 14% | 79%
COc1ccc(C2/C=C\CN(C(=O)c3ccccc3)CC(=O)N2Cc2cccc(F)c2)cc1 (configuration not stated) | . | . | ? | . | . | -1%
O=C(O)CCCNC(=O)/C(=C\C=C\c1ccccc1)NC(=O)c1ccccc1Cl | -2 | -8 | -11% | -6% | 3%[46.1 µM] | 6%
CC(C)c1ccc(O)c(NC(=O)c2ncn[nH]2)c1 | -2 | 16 | 5% | -5% | 7% | 7%
CC[C@H]1CCCCc2ccccc2[C@@H](C(=O)C[C@@H](O)CC(C)=O)OC1=O | . | . | -18%[8.37 µM] | . | . | -29%
Cc1ccc(C(=O)c2cc(C)sc2NC(=O)CN2CCN(C(=O)c3ccco3)CC2)cc1 | -4 | -12 | 13µM* | ? | ? | ?
SMILES | CHX counter | Shiga toxin inh | HCV inh | Marburg entry inh | Lassa entry inh | FMDV inh
Cc1ccc(SCc2c(C(=O)N/N=C/c3ccc(C)o3)nnn2-c2nonc2N)cc1 | . | . | . | . | . | -11%
O=C(CSc1ncccn1)N/N=C/c1cccs1 | 12 | 33 | 6% | ? | 10% | .
COc1ccc(Nc2nc3ccccc3c(=O)s2)c(OC)c1 | -3 | 18 | -7% | -5% | 0% | 4%
CCOC(=O)C1CCCN(S(=O)(=O)c2cn(C)c(=O)n(C)c2=O)C1 (configuration not stated) | -7 | -15 | -1% | . | . | -17%
COc1ccc(CCn2c(N)c(C(=O)NCc3ccco3)c3nc4ccccc4nc32)cc1OC | 12 | 18 | ? | ? | ? | .
Nc1c(C(=O)Nc2ccccc2)c2nc3ccccc3nc2n1CCCN1CCOCC1 | -2 | -5 | 22µM* | ? | -10% | ?
Cc1c(C(=O)N(Cc2ccc(N(C)C)cc2)Cc2ccco2)oc2cc(Br)ccc12 | . | . | . | 12%[46.1 µM] | -23%[46.1 µM] | -28%
COc1ccc(S(=O)(=O)N2CCCCCC2)cc1C(=O)N1CCN(C(C)=O)CC1 | . | . | . | . | . | -20%
COc1ccc(CCNC(=O)c2c(N)n(CCN3CCOCC3)c3nc4ccccc4nc23)cc1OC | -5 | -3 | ? | ? | 18µM* | .
O=C(O)/C=C/c1coc2ccc(F)cc2c1=O | 23* | + | 7% | 11% | 8% | -24%
CC(Sc1nnnn1C1CC1)C(=O)N1c2ccccc2NC(=O)C1(C)C (configuration not stated) | . | . | 8% | 6% | 11% | 5%
Cc1c(-c2ccccn2)c(=O)[nH]n1-c1ccc(F)cc1 | 28* | 58 | 6% | 8.9µM* | -27%[46.1 µM] | -34%
COC(=O)C1=C(c2cccc3c2S(=O)(=O)c2ccccc2-3)C[C@@H]2CC[C@H]1N2C(=O)N1CCc2cc(OC)c(OC)cc2C1 | . | . | 10µM* | . | . | -30%
Cc1c(C(=O)OCC(=O)NC2CCCCC2)oc2ccccc12 | . | . | 12% | 6% | -11% | -7%
Cc1c(C(=O)Nc2nccs2)oc2c(Cl)cccc12 | . | . | -13% | -12%[46.1 µM] | ? | 10%
Cc1cc(/C=C(\C#N)C(=O)NC2CC2)c(C)[nH]1 | 68* | 94* | 2% | ? | ? | 26%
S=C(N/N=C/c1ccc2ncccc2c1)Nc1ccccc1 | 35* | 66* | 17% | . | . | 6%
COc1nc(SCC(=O)Nc2ccccc2Cl)nc(N(C)C)n1 | 18* | 40 | -11% | ? | -1%[46.1 µM] | 33%
COc1ccc(NCc2ccc([N+](=O)[O-])s2)c(OC)c1 | 25* | 34* | -4% | 12% | 17% | -15%
Cc1ccc(CN(C)C(=O)CN2C(=O)NC3(CCCC3)C2=O)o1 | . | . | 8% | . | . | -9%
CC1=C(C(=O)OC(C)C)[C@@H](c2cccc3nonc23)C([N+](=O)[O-])=C(C)N1 | . | . | . | . | . | -13%
NNC(=O)c1sc(-c2ccc(Cl)cc2)cc1N | 45* | 66* | 19% | ? | -4%[46.1 µM] | 25%
O=C(c1ccco1)N1CCN(CC(O)COc2ccc3oc4ccccc4c3c2)CC1 (configuration not stated) | -2 | 19 | 13µM* | -14% | ? | .
COc1cc2c(C(=O)N3CCOCC3)c(CSc3ccccc3)n(C)c2cc1Br | -7 | 21 | 10µM* | ? | ? | ?
COc1ccc(-c2[nH]ncc2/C=C(/C#N)C(=O)NC2CCCCCC2)cc1 | -2 | -28 | 22µM* | 10µM* | ? | -8%
Cc1cc(/C=C2/C(=N)N3C(c4ccccc4)=CSC3=NC2=O)c(C)n1-c1ccc(Cl)cc1 | . | . | -11% | -13%[46.1 µM] | 23% | -16%

Source: PubChem BioAssay
